# Experimental data as given in PubChem BioAssay AID1851 (National Center for Advancing Translational Sciences (NCATS), 2009).
# Where “and” joins values, the source holds several entries; their conditions need not be identical. Equal values may be shown once. Out of some 16,000 compounds screened, about 2,600 (16%) were called active. Roughly 20% stayed inconclusive and do not appear here. Not all results are given here. A number with no mark means an inactive call. The call rests on the fitted dose curve; in most records, active means well fitted curve in the direction sought with a large enough effect; inconclusive means small, poorly fitted or top-dose-only effect, or effect the other way; inactive means no such curve, though single readings can be large or run the other way.
# Molecular target: Cytochrome P450 2D6 (Homo sapiens) (UniProt P10635)
# Experiment: Cytochrome panel assay with activity outcomes
# Details: recombinant CYP, pro-luciferin dealkylation, luminescence, p450-cyp2d6; series mostly up to 57.1 µM
# On the % scale 0 is the no-effect control and ±100 the full control effect.
# Sequence of Cytochrome P450 2D6 (Homo sapiens) (P10635 whole entry, looked up): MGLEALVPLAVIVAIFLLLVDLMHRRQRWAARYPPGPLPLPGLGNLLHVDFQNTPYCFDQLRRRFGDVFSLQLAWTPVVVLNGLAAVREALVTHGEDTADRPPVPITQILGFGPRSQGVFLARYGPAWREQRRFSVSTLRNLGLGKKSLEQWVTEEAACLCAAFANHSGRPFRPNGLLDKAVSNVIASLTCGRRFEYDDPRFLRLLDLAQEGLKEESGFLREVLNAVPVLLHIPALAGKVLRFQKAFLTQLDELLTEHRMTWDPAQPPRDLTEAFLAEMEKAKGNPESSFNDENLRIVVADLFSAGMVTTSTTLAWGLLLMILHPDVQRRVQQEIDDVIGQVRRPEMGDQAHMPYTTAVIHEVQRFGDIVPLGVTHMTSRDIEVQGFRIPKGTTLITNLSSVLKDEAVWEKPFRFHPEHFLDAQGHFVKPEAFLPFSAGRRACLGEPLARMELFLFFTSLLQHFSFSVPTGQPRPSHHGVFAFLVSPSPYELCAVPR
SMILES,"activity, negative = inhibition",AC50
O=C(c1ccncc1)N1CCC2(CCCN(Cc3ccncc3)C2)CC1,,6.31 µM (active)
CCOc1ccc(C(CC(=O)O)NC(=O)COc2ccccc2)cc1 (centres undefined),,inactive
COCCNc1nc(-c2ccccc2C(F)(F)F)nc2ccccc12,,inactive
C[C@@H](CN1CCC(Cc2ccccc2)CC1)[C@@H](O)c1ccc(O)cc1,,inactive
Nc1ccc2c3c(cccc13)C(=O)NC2=O,,inactive
CC1(C)CCCN(C(=O)N2c3ccccc3Sc3ccccc32)C1,,inactive
NC(=O)NCc1ccc(Cl)cc1,,inactive
CC(=O)OCC(=O)[C@@]1(OC(C)=O)[C@H](C)C[C@H]2[C@@H]3C[C@H](F)C4=CC(=O)C=C[C@@]4(C)[C@]3(F)[C@H](O)C[C@@]21C,-1.58% [at 25.6 µM],
O=C(O)Cc1cccnc1,16.4% [at 11.4 µM],
C=CCNC(=O)c1ccc2nc(-c3ccccc3)c(-c3ccccc3)nc2c1,,inactive
c1ccc(CNc2nc(-c3ccoc3)nc3ccccc23)cc1,,10 µM (active)
O=[N+]([O-])c1ccc(-c2cnc(SCc3ccccc3Cl)[nH]2)cc1,,12.6 µM (active)
O=C1OCCC1Sc1nnnn1-c1ccccc1 (centres undefined),,inactive
Cc1cc(SC(C)C(=O)Nc2c(C)n(C)n(-c3ccccc3)c2=O)nc2ccccc12 (centres undefined),,inactive
COc1ccc(C)cc1NC(=O)CSc1nnc(-c2ccc(OC)c(OC)c2)n1N,,inactive
COc1ccc(/C=N/NC(=O)CCc2ccccc2)cc1O,,inactive
CCCCCC1=C2CNC(Cc3ccccc3)(C(=O)OC)C=C2C(C)C1=O (centres undefined),,12.6 µM (active)
N[C@@H](Cc1cc(CP(=O)(O)O)cc(-c2ccccc2Cl)c1)C(=O)O,,inactive
Cc1c(Cl)cccc1NC(=O)C[C@H]1Sc2ccccc2NC1=O,-12% [at 11.4 µM],
COc1ccc(-c2ccc(N)[n+](CCCC(=O)O)n2)cc1,,inactive

SMILES,"activity, negative = inhibition",AC50
CC(C)=CCC/C(C)=C/CO/N=C1/C[C@@H](O)[C@@H](O)[C@@H]2[C@@H]3C(=O)N(Cc4ccc5c(c4)OCO5)C(=O)[C@H]3CC[C@H]12,-10.1% [at 11.4 µM],
Cc1ccccc1-c1ccc2ncnc(N3CCNCC3)c2c1,,inactive
Cc1cccc(N(C)S(=O)(=O)c2ccc3[nH]c(=O)c(=O)[nH]c3c2)c1,,inactive
COc1ccc(-n2cnc3sc(-c4ccccc4)cc3c2=O)cc1,,inactive
O=C(CS(=O)c1cccc(C(F)(F)F)c1)Nc1ccccc1Cl (centres undefined),,inactive
CN(C)Cc1ccccc1-c1cc(-n2ccnc2)ncn1,,2.51 µM (active)
CCCC[C@@H]1C[C@H]1C(NC(=O)c1ccccc1)c1ccccc1C(F)(F)F (some centres undefined),,inactive
O=c1c2ccccc2nc(SCc2ccccc2Cl)n1Cc1ccccc1,,inactive
CCCCc1ccc(-c2nc(NC(=O)C3C4CCC(O4)C3C(=O)O)sc2C)cc1 (centres undefined),,inactive
C1COC(NC(C2CC2)C2CC2)=N1,,0.398 µM (active)
CC(C)(C)c1cc(C(=O)O)c(CN2CCCCC2)o1,,inactive
COC(=O)COc1ccsc1C(=O)OC,,inactive
CN(C)Cc1ccccc1-c1cc(N(C)C)ncn1,,1.26 µM (active)
COc1ccc(NC(=O)N2CC3(CCN(S(=O)(=O)c4ccccc4)CC3)C2)cc1,,inactive
CCCCC(=O)Nc1sc2c(c1C(=O)OCC)CCC(C=O)=C2Cl,,inactive
CCN1C(=O)[C@H]2[C@H]3[C@H](O)[C@H](O)C/C(=N/OC[C@@H](O)COCc4ccco4)[C@@H]3CC[C@@H]2C1=O,19.4% [at 11.4 µM] and 13.7% [at 11.4 µM],
CCC(=O)Nc1cccc(C(=O)/C=C/c2ccccc2)c1,,inactive
Nc1ccccc1S(N)(=O)=O,,inactive
OC[C@@H]1O[C@@H](N2CCN([C@@H]3O[C@@H](CO)[C@@H](O)[C@H](O)[C@H]3O)CC2)[C@@H](O)[C@H](O)[C@H]1O,-3.98% [at 11.4 µM],
O=C(Nc1ccc2nc(SCc3ccc(Cl)cc3)sc2c1)c1ccccc1C(=O)N1CCOCC1,,inactive

SMILES,"activity, negative = inhibition",AC50
CN(C)CCCNC(=O)CCc1nc2ccccc2c(=O)[nH]1,,inactive
COc1ccc(CCNC(=O)c2nnn(CC(=O)Nc3ccccc3C)c2N)cc1OC,,inactive
O=C(O)c1cccnc1,,inactive
COc1c2ccoc2nc2c(OC)c(OC[C@H](O)C(C)(C)O)ccc12,,inactive
COCCn1c(=O)c(-c2cc(F)cc(F)c2)nc2cnc(OC)nc21,,inactive
COc1ccccc1CNc1ccnc(-c2ccccc2OC)n1,,1.58 µM (active)
FC(F)(F)c1ccccc1-c1cncnc1NCCc1cnc[nH]1,,12.6 µM (active)
COc1ccc(C(=O)N2CCC3(CC2)CN(C(=O)Nc2cccc(C#N)c2)C3)cc1,,inactive
O=C(O)C1C2CCC(C2)C1C(=O)NCc1ccco1 (centres undefined),,inactive
CCOC(=O)/C(C(N)=NCCCO)=C(/O)c1ccccc1,,inactive
CO[C@@H]1COC(=O)[C@H]2CCCN2C(=O)[C@@H](C)COC(=O)C/C=C\[C@H]1C,-1.92% [at 11.4 µM],
O=C(Cn1cnc2ccccc21)NC(c1ccccc1)c1ccccc1,,7.08 µM (active)
Cc1cccc(N2CCN(c3ccc(NC(=O)/C=C(/C(=O)O)c4ccccc4)cc3)CC2)c1,,inactive
COc1cccc(-c2cncnc2NCc2cccc(C)c2)c1,,12.6 µM (active)
COc1ccc(C(=O)COC(=O)c2ccc(NC(=O)c3ccccc3)cc2)cc1,,inactive
Cc1ccc(NC(=O)CCc2c(C)nc3ncnn3c2C)nc1,,inactive
O=c1c(-c2ccc(F)cc2)nc2cnc(Nc3ccccc3)nc2n1Cc1cccs1,,inactive
C/C(=N\OC(=O)c1cccc(C)c1)c1sc(-c2ccccc2)nc1C,,inactive
CC(=O)NNC(=O)CCC(=O)Nc1ccccc1,,inactive
